# Measured values as given in PubChem BioAssay AID720722 (Molecular Libraries Program, Specialized Chemistry Center, …, 2013).
# Activity calls are given as the source filed them. The limit is not given here; nearly all actives have IC50 up to about 12 µM.
# Test: blockers of mitochondrial swelling – biochemical, absorbance, isolated mitochondria, dry powder samples, dose response (AID 720722)
row,SMILES,IC50
1,COc1ccc(C)c2sc(N(CCCN(C)C)C(=O)CS(=O)(=O)c3ccc(F)cc3)nc12,3.9 µM (active)
2,CNCCC=C1c2ccccc2CCc2ccccc21,8.45 µM (active)
3,N#Cc1c(NCCN)nc(-c2ccco2)c2c1CCCC2,8.12 µM (active)
4,C=CCNCCOCCOc1ccc(Cl)cc1C(C)(C)C,4.04 µM (active)
5,C=CCNCCCOc1ccc(C)cc1Br,11.6 µM (active)
6,CCN(CC)c1ccc(NC(=O)c2cc(Cl)ccc2OC)cc1,5.7 µM (active)
7,N=c1sccn1CC(=O)Nc1cccc(Oc2ccccc2)c1,2.92 µM (active)
8,Cc1ccc2nc(N(CCN(C)C)C(=O)/C=C/c3cccs3)sc2c1,3.33 µM (active)
9,CCOC(=O)N1CCN(S(=O)(=O)c2ccc(C(=O)N(CCCN(C)C)c3nc4c(C)c(C)ccc4s3)cc2)CC1,5.28 µM (active)
10,Cc1cc(C)c2nc(N(CCCN(C)C)C(=O)c3ccc(S(=O)(=O)N4CCCCCC4)cc3)sc2c1,2.07 µM (active)
11,COCCCNCCCOc1ccc(Cl)cc1C(C)(C)C,4.04 µM (active)
12,COC(=O)c1c(NC(=O)C2CCCCC2)sc2c1CC(C)(C)NC2(C)C,3.64 µM (active)
13,Cc1ccc2nc(N(CCCN(C)C)C(=O)CCc3ccccc3)sc2c1,1.58 µM (active)
14,CN(C)CCCN1c2ccccc2Sc2ccc(Cl)cc21,2.5 µM (active)
15,COc1ccc(-n2cc(CNC3CCN(C)CC3)c(-c3cccc(F)c3)n2)cc1,2.03 µM (active)
16,COc1ccc(Cl)cc1C(=O)Nc1ccc(CN2CCCCC2)cc1,5.08 µM (active)
17,CC(C)(C)c1ccccc1OCCCCCNCCO,3.67 µM (active)
18,COc1cc(CNCCO)cc(Cl)c1OCc1ccccc1Cl,2.69 µM (active)
19,Cc1cc(C)c2nc(N(CCCN(C)C)C(=O)C3=COCCO3)sc2c1,3.11 µM (active)
20,O=C(CC1NCCc2ccccc21)Nc1ccc(Cl)cc1 (stereo not given),2.78 µM (active)
21,CC1CCCN(CCC(=O)c2ccc(Br)cc2)C1 (stereo not given),3.14 µM (active)
22,CCN(CC)CCCN=Cc1c(O)n(Cc2ccccc2)c(=O)c2ccccc12,3.34 µM (active)
23,C=CCNCCOc1ccc(C(C)(C)c2ccccc2)cc1,12.4 µM (active)
24,CN1CCC[C@@H]1CCO[C@](C)(c1ccccc1)c1ccc(Cl)cc1,4.43 µM (active)
25,COc1cc(NC(=O)c2cc(-c3cccc(O)c3)on2)cc(OC)c1OC,0.391 µM (active)
